Here are results for 60 molecules from PubChem BioAssay AID1851 (National Center for Advancing Translational Sciences (NCATS), 2009).

Out of some 16,000 compounds screened, about 5,100 (32%) were called active. Another 25% or so got no clear call; they are omitted. Some of the results follow. Unmarked numbers belong to inactive results. Calls follow the shape of the dose curve; as a rule, active = well fitted curve in the direction sought with a large enough effect; inconclusive = small, poorly fitted or top-dose-only effect, or effect the other way; inactive = no such curve, though single readings can be large or run the other way.
% is scaled to controls: 0 for no effect and ±100 for the full control effect.

For this assay, the target named is Cytochrome P450 3A4 (Homo sapiens) (UniProt P08684). Nature of the assay: Cytochrome panel assay with activity outcomes. To be noted: recombinant CYP, pro-luciferin dealkylation, luminescence, p450-cyp3a4; series mostly up to 57.1 µM.
Cytochrome P450 3A4 (Homo sapiens), sequence (P08684 whole entry, looked up): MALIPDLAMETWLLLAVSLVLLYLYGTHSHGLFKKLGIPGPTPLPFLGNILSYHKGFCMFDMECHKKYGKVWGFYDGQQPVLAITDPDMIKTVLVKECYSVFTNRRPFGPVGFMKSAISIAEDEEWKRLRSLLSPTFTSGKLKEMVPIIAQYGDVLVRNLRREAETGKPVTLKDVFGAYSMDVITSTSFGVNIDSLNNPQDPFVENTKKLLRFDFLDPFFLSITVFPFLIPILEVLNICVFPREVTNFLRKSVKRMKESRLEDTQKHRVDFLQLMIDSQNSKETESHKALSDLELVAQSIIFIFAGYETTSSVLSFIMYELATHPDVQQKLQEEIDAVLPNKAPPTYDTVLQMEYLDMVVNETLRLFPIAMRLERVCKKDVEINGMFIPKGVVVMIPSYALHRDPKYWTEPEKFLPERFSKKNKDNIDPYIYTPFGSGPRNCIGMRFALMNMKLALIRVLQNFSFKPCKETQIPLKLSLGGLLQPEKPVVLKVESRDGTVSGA
Regarding `Cc1cccc(C)c1NC(=O)C[N+](C)(C)C`, the AC50 – broadly, the midpoint of the concentration-response curve, whichever way the signal moves – is “inactive”.
For the molecule `COC(=O)[C@H](CCSC)NC(=O)C/C=C\[C@@H](C)[C@@H](CO)OC`, the activity, negative = inhibition is -14.3% [at 11.4 µM].
With `COc1ccc(Oc2ncc3nc(-c4cccs4)c(=O)n(Cc4cccc(OC)c4)c3n2)cc1`, the half-maximal activity concentration (AC50) is 3.98 µM (active).
For the molecule `COc1ccc(NC(=O)CC#N)cc1OC`, the AC50 entry was “inactive”.
The same measure, in the same setting: the value for `COc1cccc([C@@H]2Oc3ccc(OC)cc3/C(=N/OC[C@@H](C)[C@H](OCc3ccccc3)C(C)C)[C@@H]2O)c1` was 3.16 µM (active).
For the molecule `CCC(=O)OCC(=O)[C@@]1(OC(=O)CC)[C@H](C)C[C@@H]2[C@H]3CCC4=CC(=O)C=C[C@]4(C)[C@]3(Cl)[C@@H](O)C[C@@]21C`, the activity, negative = inhibition was -13.1% [at 25.6 µM].
Regarding `O=P(O)(O)CCP(=O)(c1ccccc1)c1ccccc1`, the AC50 result was “inactive”.
As to `O=C(O)C1CCCCC1C(=O)Nc1ccccc1Cl` (stereo not given), the AC50 entry is “inactive”.
Still for that read-out and setting: with `CCCSc1nc(NCc2ccco2)c2c3c(sc2n1)COC(C)(C)C3` the figure was 15.8 µM (active).
With `c1ccc(CN(CC2=NCCN2)c2ccccc2)cc1`, the AC50 result was “inactive”.
Still for that read-out and setting: the value for `Cc1ccc(-n2ncc3c2ncn2nc(-c4ccco4)nc32)c(C)c1` was “inactive”; that for `C[C@@H](CN1c2ccccc2Sc2ccccc21)N(C)C` was “inactive”.
On the same count and under the same terms, the value for `Cc1ccccc1-c1cc(C(=O)Nc2nc3c(s2)CCCC3)c2ccccc2n1` was 3.16 µM (active); that for `CNc1nc(C)cc(C)c1S(=O)(=O)c1ccc(C)cc1` was 4.47 µM (active); that for `CCN1CCCC1CNC(=O)C(=O)Nc1ccccc1OC` (stereo not given) was “inactive”.
As to `O=C1Nc2ccc(F)cc2C12SCCS2`, the AC50 entry was “inactive”.
In the case of `COc1ccc2[nH]cc(CCNc3nc(-c4ccc(C(=O)N(C)C)cc4)nc4ccccc34)c2c1`, the AC50 was 2.51 µM (active).
Consider `Nc1ccn([C@H]2O[C@H](CO)[C@@H]3[O][Sn]([c]4ccccc4)([c]4ccccc4)[O][C@H]32)c(=O)n1`, for which the activity, negative = inhibition is 25.9% [at 11.4 µM].
With `Cc1ccc([C@@]2(C)CC/C(=N/N=C3\CC[C@](C)(c4ccc(C)c(C)c4)c4cc(C)c(C)cc43)c3cc(C)c(C)cc32)cc1C`, the activity, negative = inhibition is -0.566% [at 11.4 µM].
Consider `O=C(Cn1ccc(=O)[nH]c1=O)Nc1ccc(C(=O)O)c(O)c1`, for which the activity, negative = inhibition was -4.95% [at 11.4 µM].
`CCOC(=O)CCN1C(=O)[C@H]2[C@H]3[C@H](O)[C@H](O)C/C(=N/OC/C=C(\C)CCC=C(C)C)[C@H]3CC[C@@H]2C1=O`: the activity, negative = inhibition was -16.7% [at 11.4 µM].
Turning to `COc1ccc(-n2c(=O)c(-c3cccs3)nc3cnc(OC)nc32)cc1`, the half-maximal activity concentration (AC50) is 7.94 µM (active).
Still for that read-out and setting: with `Cc1cc2c(cc1C)NC(c1nc3ccccc3[nH]1)C1=C(CC(C)(C)CC1=O)N2` (stereo not given) the figure was 12.6 µM (active); with `COC(=O)Cn1cnc(=O)c(C#N)c1/C=C/N(C)C`, “inactive”.
The same measure, in the same setting: with `O=C(NCCCN1CCN(c2ccccc2F)CC1)C1CCC(=O)N1C1CCCCC1` (stereo not given) the entry was “inactive”.
Take `COc1ccc2[nH]cc(CCNc3nc(-c4ccc(N(C)C)cc4)nc4ccccc34)c2c1`: the AC50 is 2.51 µM (active).
For the molecule `O=C(C(NS(=O)(=O)c1cccs1)c1ccccc1)N1CCN(c2ccccc2)CC1` (stereo not given), the half-maximal activity concentration (AC50) was 3.16 µM (active).
For `Cc1cccc(C(=O)NC2CCN(C(=O)N3CCOCC3)CC2)c1`, the AC50 entry is “inactive”.
The same measure, in the same setting: with `Cc1c(NC(=S)/C=C2\N(C)c3ccccc3C2(C)C)c(=O)n(-c2ccccc2)n1C` the figure was 5.62 µM (active).
Same read-out and setting: the value for `C[C@@H]1CCN=C(N)S1` was “inactive”.
Still for that read-out and setting: with `C=CCNc1oc(/C=C/c2ccccc2)nc1C#N` the figure was 15.8 µM (active); with `COc1ccc(/C=C/C(=O)c2ccoc2)cc1`, “inactive”.
As for `CCN(CC)N=Nc1[nH]nc2nc(C)cc(C)c12`, the activity, negative = inhibition was -15.1% [at 11.4 µM].
Regarding `CCC/C=C(\CCC)C(NC(=O)c1ccccc1)c1ccccc1` (stereo not given), the AC50 was 10 µM (active).
With `CN(C)CCCN1c2ccccc2Sc2ccc3ccccc3c21`, the activity, negative = inhibition is -13.6% [at 11.4 µM].
Turning to `Cc1ccc(C(=O)NC(=S)NCC2CCCO2)cc1` (stereo not given), the activity, negative = inhibition is -7.78% [at 2.29 µM].
For the molecule `Cc1ccc(CN2CC34C=CC(O3)C(C(=O)NCc3ccco3)C4C2=O)cc1` (stereo not given), the concentration at half-maximal activity (AC50) was 8.91 µM (active).
The same measure, in the same setting: with `Cc1ccc(Cn2nnc3c(=O)[nH]c(C4CCN(C(=O)Cc5cccs5)CC4)nc32)cc1` the figure was 4.47 µM (active); with `COc1cccc(-c2[nH]nc3c2C(c2ccsc2)C(C#N)=C(N)O3)c1` (stereo not given), 7.08 µM (active).
Still for that read-out and setting: with `Nc1c(-c2cccs2)cnn1-c1nc(-c2ccc(F)cc2)cs1` the figure was 3.98 µM (active).
Still for that read-out and setting: with `CC(C)C1NC(=S)N(Cc2ccccc2)C1=O` (stereo not given) the figure was 14.1 µM (active); with `O=C(c1cnccn1)N1CCC2(CCCN(c3ccccc3)C2)CC1`, 1.58 µM (active).
Turning to `CO/N=C(\C(=O)N[C@@H]1C(=O)N2C(C(=O)O)=C(COC(C)=O)CS[C@@H]12)c1csc(N)n1`, the AC50 entry is “inactive”.
As to `CCOC(=O)c1ccc(CNC(=O)C2CCCCC2C(=O)OCC(F)(F)F)o1` (stereo not given), the AC50 entry was “inactive”.
Same read-out and setting: with `COc1ccc2cc3cc(C(=O)NCCCN4CCOCC4)oc3nc2c1` the figure was 10 µM (active); with `COc1cccc(Nc2ncc3nc(C)c(=O)n(CCC#N)c3n2)c1`, 12.6 µM (active); with `CC(=O)N1CCC2(CC1)CN(c1ccccc1)C2`, “inactive”.
On the same count and under the same terms, with `O=C(COc1cccc(NC(=O)c2cccc([N+](=O)[O-])c2)c1)c1ccc(Br)cc1` the entry was “inactive”; with `CN1CCN(c2ncc3nc(-c4cc(F)cc(F)c4)c(=O)n(CCc4ccccc4)c3n2)CC1`, 25.1 µM (active).
On to `CCCc1cc(=O)oc2cc(OCC(=O)N3CCc4ccccc43)ccc12`, for which the half-maximal activity concentration (AC50) is 8.91 µM (active).
In the case of `CC1(C)CC2(CC(c3cccs3)c3cc(Cl)c(O)cc3O2)NC(=S)N1` (stereo not given), the activity, negative = inhibition was -22.1% [at 2.29 µM].
In the case of `Cc1cccc(NC(=O)CSc2nc(COc3ccccc3)nc3ccccc23)c1C`, the concentration at half-maximal activity (AC50) is 3.98 µM (active).
Same read-out and setting: the value for `COc1ccc(NC(=O)N2CCCC3(CCN(S(=O)(=O)c4ccccc4)CC3)C2)cc1` was 7.94 µM (active).
For `COc1ccc(Oc2ncc3nc(-c4cccs4)c(=O)n(C)c3n2)cc1`, the half-maximal activity concentration (AC50) is 3.98 µM (active).
As for `C#CCCCO/N=C1/C[C@@H](O)[C@@H](O)[C@@H]2[C@@H]3C(=O)N([C@@H](C)c4ccccc4)C(=O)[C@H]3CC[C@@H]12`, the AC50 was 3.98 µM (active).
The same measure, in the same setting: the value for `O=C(NCCc1ccccc1)N1c2ccccc2Sc2ccccc21` was 14.1 µM (active).
`N[C@@H](Cc1nn[nH]n1)C(=O)O`: the activity, negative = inhibition is -2.7% [at 11.4 µM].
Regarding `O=c1[nH]c(=O)c2nc3ccccc3nc2[nH]1`, the AC50 result is “inactive”.
Regarding `C/C(=N/NS(=O)(=O)c1ccc(C)cc1)P(=O)(O)O`, the activity, negative = inhibition was -8.75% [at 11.4 µM].
As to `CCN1CCN(c2nc3c(c(=O)[nH]c(=O)n3C)n2CCCSc2ncccn2)CC1`, the AC50 result is “inactive”.
